The subject of test [1] is PRMT1 (protein arginine N-methyltransferase 1). As to the kind of experiment: PRMT1 binders on small-molecule microarrays, primary screen, biochemical, small-molecule microarray, 635 nm fluorescence (AID 1088).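 Also: binding of Prmt1 protein to compounds spotted on small-molecule microarray slides.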 The following applies: small-molecule microarray binding, higher = more signal.
The nature of test [2]: yeast growth modulation, basal conditions, primary screen, YJM789 clinical isolate, OD600, 24 h (AID 1089).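 Also: growth of clinical yeast isolate S. cerevisiae YJM 789 seeded 1000 cells per well; test concentration not given here.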 The following applies: S. cerevisiae YJM789 growth, higher = more signal, called active from +8 up or from −8 down.
The nature of test [3]: fission yeast growth modulation, primary screen, strain 972, OD600, 24 h, no modulator (AID 1090).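 Also: basal condition with compound alone and no growth modifier present; test concentration not given here.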 The settings on record: S. pombe 972 growth, higher = more signal, called active from +8 up or from −8 down.
Test [4] in a line: S. cerevisiae growth modulation with rapamycin, primary screen, strain BY4716, OD600, 96 h (AID 1091). Also: test concentration not given here. The settings on record: higher = more signal, called active from +8 up or from −8 down.
The target in test [5] is Torsin-1A-interacting protein 2 (Homo sapiens) (UniProt Q8NFQ8). As to the kind of experiment: LULL1 binders on small-molecule microarray, primary screen, cell lysate, human LULL1 lysate, 635/667 nm fluorescence (AID 1092).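 Also: probe is lysate of COS7 cells overexpressing human LULL1; score merges per-feature 667 nm fluorescence with signal-to-noise.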 The settings on record: hLULL1 lysate binding, 635 nm fluorescence, higher = more signal.
Chain of Torsin-1A-interacting protein 2 (Homo sapiens) (Q8NFQ8 whole entry, looked up): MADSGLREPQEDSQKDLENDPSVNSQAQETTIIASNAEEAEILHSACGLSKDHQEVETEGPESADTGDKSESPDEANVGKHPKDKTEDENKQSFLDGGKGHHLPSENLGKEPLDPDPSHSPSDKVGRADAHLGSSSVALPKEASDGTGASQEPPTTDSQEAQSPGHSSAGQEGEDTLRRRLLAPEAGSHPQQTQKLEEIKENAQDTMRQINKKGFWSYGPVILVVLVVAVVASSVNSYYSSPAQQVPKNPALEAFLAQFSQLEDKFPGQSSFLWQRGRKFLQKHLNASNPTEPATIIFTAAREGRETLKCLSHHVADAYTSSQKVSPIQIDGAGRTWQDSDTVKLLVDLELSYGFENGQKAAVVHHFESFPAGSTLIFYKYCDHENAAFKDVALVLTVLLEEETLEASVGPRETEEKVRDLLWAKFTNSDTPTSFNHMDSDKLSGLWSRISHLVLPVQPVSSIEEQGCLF
Test [6] can be described thus: E. coli growth modulation, two-sided OD650, primary screen, E. coli filamentation project, strain DRC41, 24 h (AID 1093).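 Also: MC1000 strain lacking acrAB efflux and sulA so SOS filamentation is blocked; test concentration not given here.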 The settings on record: OD650, 24 h, higher = more signal, called active from +8 up or from −8 down.
The nature of test [7]: small-molecule microarray binders of probe aLefty2, primary screen, biochemical, biotinylated probe, 635/667 nm fluorescence (AID 1094).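 Also: score merges spot fluorescence near 667 nm with spot signal-to-noise ratio.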 The following applies: higher = more signal.
The test system of test [8] is Noggin (protein binding on small-molecule microarray). As to the kind of experiment: Noggin binders on small-molecule microarray, primary screen, biochemical, 635/667 nm fluorescence (AID 1095).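 Also: score merges 667 nm feature fluorescence with signal to noise over triplicate slides.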 The settings on record: 635 nm fluorescence, higher = more signal.
Test [9] has as its target Neurogenic locus notch homolog protein 3 (Homo sapiens) (UniProt Q9UM47). As to the kind of experiment: NOTCH3 binders on small-molecule microarray, primary screen, biochemical, 635/667 nm fluorescence (AID 1096). The following applies: NOTCH3 binding, 635 nm fluorescence, higher = more signal.
Test [10] is described as follows: small-molecule microarray binders of probe aEGFR, primary screen, biochemical, biotinylated probe, 635/667 nm fluorescence (AID 1097).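 Also: probe is a biotinylated anti-EGFR antibody binding compounds printed on slides; score combines fluorescence near 667 nm and signal to noise of each spot.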 The following applies: higher = more signal.

Each structure is given as a SMILES string. Calls of active or inactive are those of the source.

Among the data in PubChem BioAssay are composite z-score and z-score values, retold here.

Chain of Neurogenic locus notch homolog protein 3 (Homo sapiens) (Q9UM47 whole entry, looked up): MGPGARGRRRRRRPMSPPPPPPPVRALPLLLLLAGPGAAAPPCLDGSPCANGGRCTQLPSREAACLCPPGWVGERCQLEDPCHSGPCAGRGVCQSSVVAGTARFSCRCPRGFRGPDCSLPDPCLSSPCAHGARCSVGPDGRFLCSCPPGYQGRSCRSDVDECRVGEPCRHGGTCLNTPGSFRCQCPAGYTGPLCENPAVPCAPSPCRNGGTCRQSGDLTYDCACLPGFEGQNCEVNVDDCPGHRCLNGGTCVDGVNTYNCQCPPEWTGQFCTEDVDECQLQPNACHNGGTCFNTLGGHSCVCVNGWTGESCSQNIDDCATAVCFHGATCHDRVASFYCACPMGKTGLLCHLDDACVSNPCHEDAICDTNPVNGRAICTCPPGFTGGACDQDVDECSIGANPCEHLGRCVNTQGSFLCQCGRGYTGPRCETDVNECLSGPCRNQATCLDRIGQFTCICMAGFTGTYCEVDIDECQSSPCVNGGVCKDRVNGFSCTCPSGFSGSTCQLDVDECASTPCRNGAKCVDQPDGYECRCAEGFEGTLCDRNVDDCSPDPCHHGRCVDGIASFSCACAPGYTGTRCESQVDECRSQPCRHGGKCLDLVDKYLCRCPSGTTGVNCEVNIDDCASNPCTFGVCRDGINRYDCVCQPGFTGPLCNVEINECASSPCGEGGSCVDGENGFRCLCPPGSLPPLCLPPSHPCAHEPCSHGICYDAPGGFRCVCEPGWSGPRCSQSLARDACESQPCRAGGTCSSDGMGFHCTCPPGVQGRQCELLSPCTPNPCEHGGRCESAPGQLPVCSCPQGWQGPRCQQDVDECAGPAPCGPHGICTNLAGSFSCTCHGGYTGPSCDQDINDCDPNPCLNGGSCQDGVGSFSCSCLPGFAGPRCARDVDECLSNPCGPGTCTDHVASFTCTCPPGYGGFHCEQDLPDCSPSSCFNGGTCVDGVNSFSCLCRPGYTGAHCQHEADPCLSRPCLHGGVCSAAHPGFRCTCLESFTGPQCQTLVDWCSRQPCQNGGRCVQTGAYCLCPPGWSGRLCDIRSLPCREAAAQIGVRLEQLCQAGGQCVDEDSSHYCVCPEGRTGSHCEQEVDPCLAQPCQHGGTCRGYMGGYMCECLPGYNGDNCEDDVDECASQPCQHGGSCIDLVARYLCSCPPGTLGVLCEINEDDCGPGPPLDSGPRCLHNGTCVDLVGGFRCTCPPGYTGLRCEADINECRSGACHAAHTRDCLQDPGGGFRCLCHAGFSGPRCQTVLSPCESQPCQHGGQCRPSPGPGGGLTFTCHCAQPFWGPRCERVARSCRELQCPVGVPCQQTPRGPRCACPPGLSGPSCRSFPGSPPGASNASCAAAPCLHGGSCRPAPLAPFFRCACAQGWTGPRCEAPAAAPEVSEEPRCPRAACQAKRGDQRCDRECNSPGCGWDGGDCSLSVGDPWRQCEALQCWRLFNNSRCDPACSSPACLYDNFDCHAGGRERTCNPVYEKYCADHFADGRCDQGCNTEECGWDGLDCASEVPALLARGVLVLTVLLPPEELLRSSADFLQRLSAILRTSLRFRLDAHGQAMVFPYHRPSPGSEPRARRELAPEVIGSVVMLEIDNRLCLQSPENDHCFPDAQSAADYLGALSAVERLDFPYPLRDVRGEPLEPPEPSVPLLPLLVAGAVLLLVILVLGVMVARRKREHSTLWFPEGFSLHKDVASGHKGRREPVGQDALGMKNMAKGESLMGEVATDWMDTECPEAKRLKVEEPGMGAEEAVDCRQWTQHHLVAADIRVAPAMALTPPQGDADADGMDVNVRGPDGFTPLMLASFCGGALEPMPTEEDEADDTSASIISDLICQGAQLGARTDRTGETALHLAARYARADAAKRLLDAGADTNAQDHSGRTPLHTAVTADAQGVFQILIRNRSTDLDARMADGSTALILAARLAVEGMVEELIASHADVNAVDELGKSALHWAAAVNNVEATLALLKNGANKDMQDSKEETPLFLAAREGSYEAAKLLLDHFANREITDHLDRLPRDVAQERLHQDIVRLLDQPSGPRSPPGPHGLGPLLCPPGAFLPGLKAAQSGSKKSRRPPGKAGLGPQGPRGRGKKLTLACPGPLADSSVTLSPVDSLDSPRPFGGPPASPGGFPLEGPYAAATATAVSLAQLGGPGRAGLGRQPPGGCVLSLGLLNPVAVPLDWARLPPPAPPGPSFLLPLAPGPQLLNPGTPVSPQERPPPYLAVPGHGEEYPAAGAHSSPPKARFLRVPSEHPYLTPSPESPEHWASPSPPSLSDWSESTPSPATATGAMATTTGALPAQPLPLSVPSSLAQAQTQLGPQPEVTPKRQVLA

`O=C1O[C@H](c2ccccc2)[C@H](c2ccccc2)N2[C@H]1[C@@H](C(=O)O)[C@]1(C(=O)Nc3ccc(C#CC4(O)CCCCCC4)cc31)[C@H]2c1ccccc1OCCO`: the composite z-score turned out to be 1.56 in test [1]; 2.27 in test [5]; 0.366 in [7]; 0.621 in [8]; 1.11 in test [9]; 0.494 in [10]. The z-score was 2.68 (inactive) in [2], -0.155 (inactive) in test [3], 0.247 (inactive) in test [4] and 1.47 (inactive) in [6].

Turning to `[N-]=[N+]=NCc1ccccc1C[C@@]1(C(N)=O)N=C(c2ccc(OCCCO)cc2)O[C@@H]1c1ccccc1N=[N+]=[N-]`, the composite z-score in test [1] came to 1.28; in test [5], 3.22; in test [7], 0.137; in test [8], 0.0508; in [9], 0.516; in test [10], 0.0766. Besides, the z-score is -0.506 (inactive) in [2], -0.292 (inactive) in test [3], -0.531 (inactive) in test [4] and -0.331 (inactive) in test [6].

Turning to `C=C(C(=O)CC[C@@H](OC(=O)c1ccccc1-c1ccccc1C(=O)O)c1ccc(CO)o1)C(C)C`, the composite z-score was 1.47 in test [1]; 0.167 in [5]; -0.19 in test [7]; 1.07 in test [8]; 1.07 in test [9]; -0.0947 in [10]. The z-score was -0.595 (inactive) in test [2], -0.39 (inactive) in [3], -0.881 (inactive) in [4] and -0.249 (inactive) in test [6].

Consider `CCCCCCc1nc(Cc2cc(OC)c(OC)c(OC)c2)c(C)c2c1[Si](C(C)C)(C(C)C)OC2`, for which the composite z-score is 0.829 in test [1]; 0.377 in test [5]; -0.0487 in test [7]; -0.0156 in test [8]; -0.143 in test [9]; 0.0172 in [10]. Moreover, the z-score was -0.42 (inactive) in [2], -1.61 (inactive) in test [3], -0.0746 (inactive) in [4] and 1.59 (inactive) in test [6].

For `Cc1ccc(S[C@]2(C(=O)NC(C)C)CC(=O)N(Cc3ccccc3)[C@@H]2c2ccc(CO)cc2)cc1`, the composite z-score was -0.251 in test [1]; 0.228 in [5]; -0.0593 in [7]; -0.371 in test [8]; -0.312 in [9]; -0.18 in test [10]. Moreover, the z-score in [2] was -1.58 (inactive); in test [3], 0.433 (inactive); in test [4], -0.632 (inactive); in [6] it was 1.31 (inactive).

For `COc1ccc(CCNC(=O)[C@@H]2c3ccccc3C(=O)N(Cc3cc(F)cc(C(F)(F)F)c3)[C@H]2c2ccc(CO)cc2)cc1`, the composite z-score in [1] was determined as 1.54; in test [5], 2.21; in [7], 0.159; in test [8], 0.415; in [9], 0.195; in [10], 0.179. In addition, the z-score in [2] was -0.0253 (inactive); in [3], -0.131 (inactive); in test [4] it was 0.142 (inactive); in test [6] it was 1.02 (inactive).

For the compound `COC(=O)C1=CC(CCCO)=CC(c2ccc(CN3CCCC3)cc2)N(C)C=C1C(=O)OC` (stereo not given), the composite z-score was 0.853 in test [1]; 3.4 in test [5]; 0.0723 in test [7]; -0.2 in test [8]; 0.276 in test [9]; 0.0816 in test [10]. Besides, the z-score was -0.512 (inactive) in [2], 0.0939 (inactive) in test [3], -0.19 (inactive) in [4] and 0.0791 (inactive) in [6].

Regarding `CO[C@H]1O[C@H](CO)[C@@H](OC(=O)Nc2cccc(F)c2)[C@H](OC(=O)Nc2ccc3c(c2)OCO3)[C@@H]1OC(=O)Nc1ccc2c(c1)OCO2`, the composite z-score is 1.53 in test [1]; 3.48 in [5]; 0.126 in [7]; 0.691 in test [8]; 1.08 in test [9]; -0.039 in [10]. In addition, the z-score in test [2] was 1.79 (inactive); in [3], 1.24 (inactive); in [4] it was 7.48 (inactive); in test [6], -0.0741 (inactive).

Turning to `CC(C)c1ccc(NN2C(C(O)C3=C[C@H]4C[C@@H](C3)C4(C)C)C=CC3C(=O)N(c4ccccc4)C(=O)C32)cc1` (stereo not given in full), the composite z-score in test [1] was 1.32; in [5], 2.6; in test [7], 0.363; in [8] it was 0.501; in test [9] it was 1.08; in test [10] it was 0.114. In addition, the z-score in [2] was 0.191 (inactive); in test [3], -0.0249 (inactive); in test [4], 0.264 (inactive); in test [6], -0.661 (inactive).

Take `O=C1C2C=CC(C(O)C(c3ccccc3)c3ccccc3)N(Nc3ccccc3F)C2C(=O)N1c1ccccc1` (stereo not given): the composite z-score in [1] worked out at 1.52; in test [5], 3.58; in test [7], 0.0943; in [8] it was 0.295; in test [9], 1.02; in test [10], 0.162. For the same compound, the z-score was 0.504 (inactive) in test [2], 0.973 (inactive) in test [3], 1.75 (inactive) in test [4] and -1.06 (inactive) in test [6].

Take `CO[C@H]1O[C@H](CO)[C@@H](OC(=O)Nc2cccc(F)c2)[C@H](OC(=O)c2cc3ccccc3[nH]2)[C@H]1OC(=O)c1cc2ccccc2[nH]1`: the composite z-score in [1] is 0.669; in test [5], 0.338; in test [7], -0.15; in test [8], 0.696; in test [9], 0.0453; in test [10], -0.1. Moreover, the z-score in test [2] was -2 (inactive); in test [3], 0.201 (inactive); in [4], 0.296 (inactive); in [6], -0.178 (inactive).

On to `COc1ccc([Si](C)(C)[C@H]2[C@H](CC(=O)N(CCO)Cc3ccccc3)O[C@@]3(C(=O)N(c4ccccc4)c4ccccc43)[C@@H]2C)cc1`, for which the composite z-score in test [1] is 1.51; in test [5] it was 1.79; in test [7], -0.11; in test [8], 1.3; in test [9], 1.11; in [10] it was -0.13. The z-score in [2] was 1.48 (inactive); in [3], 0.656 (inactive); in test [4] it was 3.73 (inactive); in test [6] it was -0.366 (inactive).

As to `C=C(CC1([C@@H](NP(=O)(c2ccccc2)c2ccccc2)[C@H]2C[C@@H]2CCCC)CC1)c1cccc(OC)c1`, the composite z-score in test [1] was -0.155; in [5], 1.66; in test [7], 0.179; in test [8] it was -0.239; in test [9] it was 0.36; in test [10], -0.0563. The z-score was 0.557 (inactive) in [2], 0.832 (inactive) in test [3], 1.82 (inactive) in test [4] and -0.768 (inactive) in [6].

Take `Cc1ccc(S[C@]2(C(=O)NCC(C)C)CC(=O)N(C(C)C)[C@@H]2c2ccc(CO)cc2I)cc1`: the composite z-score in [1] is 1.53; in [5], 0.979; in test [7] it was 0.0968; in test [8], -1.6; in [9], -0.0735; in test [10], -0.127. Further, the z-score in test [2] was -1.68 (inactive); in [3], -2.56 (inactive); in test [4], -0.0302 (inactive); in test [6], 0.97 (inactive).
